Source: PubChem BioAssay (National Center for Advancing Translational Sciences (NCATS))
The sample as a whole holds a higher share of hits than the screen did.
ALOX15 inhib: blocks human 15-lipoxygenase activity. P16050. purified 15hLO-1, xylenol orange hydroperoxide absorbance. Potency, µM (top dose mostly 57.1 µM), without a hit: at the top dose activity change, negative = inhibition, actives largely listed as inhibitors. actives 1.4% (n = 74,000); further: nearly all actives have a fitted effect of over 55% in size
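Inhibition is scored from a chromogenic endpoint. After 15 min enzyme-compound contact, arachidonic acid (50 uM final) reacts 6 min with 40 nM 15hLO-1 at room temperature, then Fe-XO reagent is added for 30 min and absorbance ratio recorded.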
ALOX15B inhib: inhibitors of human 15-lipoxygenase 2 (ALOX15B). Potency, µM (highest dose often 57.1 µM), for inactives: at the highest dose activity change, negative = inhibition, actives largely listed as inhibitors. purified 15hLO-2, xylenol orange hydroperoxide absorbance. AID 881. actives 0.56% (n = 110,000); further: nearly all actives have a fitted effect of over 60% in size
Target sequence (O15296 whole entry, looked up): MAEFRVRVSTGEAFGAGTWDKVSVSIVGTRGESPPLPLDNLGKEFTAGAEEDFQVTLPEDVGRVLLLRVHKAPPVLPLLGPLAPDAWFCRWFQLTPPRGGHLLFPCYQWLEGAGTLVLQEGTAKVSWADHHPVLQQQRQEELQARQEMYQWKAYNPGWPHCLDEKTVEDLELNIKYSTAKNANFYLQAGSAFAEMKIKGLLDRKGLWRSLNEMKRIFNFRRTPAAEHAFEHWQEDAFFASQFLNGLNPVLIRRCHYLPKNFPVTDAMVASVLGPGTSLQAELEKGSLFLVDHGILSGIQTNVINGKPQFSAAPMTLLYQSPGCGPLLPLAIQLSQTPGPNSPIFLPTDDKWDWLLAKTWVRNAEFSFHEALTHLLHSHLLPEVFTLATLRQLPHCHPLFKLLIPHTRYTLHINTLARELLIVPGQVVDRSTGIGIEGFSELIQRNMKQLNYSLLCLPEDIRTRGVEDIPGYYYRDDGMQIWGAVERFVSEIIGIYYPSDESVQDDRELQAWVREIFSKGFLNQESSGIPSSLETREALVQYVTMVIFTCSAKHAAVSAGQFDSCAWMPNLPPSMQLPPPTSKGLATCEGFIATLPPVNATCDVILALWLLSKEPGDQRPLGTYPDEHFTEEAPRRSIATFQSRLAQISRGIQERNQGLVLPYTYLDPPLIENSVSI
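Purified human 15hLO-2 (50 nM final) preincubated with compounds 15 min at room temperature in 25 mM Hepes pH 7.5, 0.01% Triton X-100, then 45 uM arachidonic acid added for 90 min; hydroperoxide detected via ferrous/xylenol orange, 573/405 nm absorbance ratio.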
* marks the source's active call; other numbers are inactive results; ! = a repeat was not active; [ ] = another dose, or the depositor's remark. The call rests on the fitted dose curve; in most records, active means well fitted inhibition curve with a large enough effect; inconclusive means small, poorly fitted or top-dose-only effect; inactive means no such curve, though single readings can be large or run the other way. On the % scale 0 is the no-effect control and ±100 the full control effect; potency means the concentration at half of the fitted maximal effect.

Results for CNC(=O)[C@@H]1O[C@@H](n2cnc3c(N)ncnc32)[C@@H](O)[C@H]1O ?
ALOX15 inhib: -4%; ALOX15B inhib: -5%

How did Cc1csc(NC(=O)CSc2nnc(Cc3cccn3C)n2CCc2ccccc2)n1 do in these assays?
ALOX15 inhib: 13µM*

What do the screens show for `CCn1c(SCC(=O)c2ccc(O)c(O)c2)nnc1-c1ccccc1OC`?
ALOX15 inhib: 16µM*; ALOX15B inhib: -14%

Results for O=C(O)CCC/C=C\C[C@@H]1CO[C@H](C(F)(F)F)O[C@@H]1c1ccccc1O ?
ALOX15 inhib: 0%[25.6 µM]; ALOX15B inhib: 5%

Results for CN(C)C=NC(=O)/C(C#N)=C1\CCc2ccccc2N1 ?
ALOX15 inhib: 7.9µM*; ALOX15B inhib: -3%

What do the screens show for `CCO[P@]1(=O)OC[C@@H]2O[C@H](n3cnc4c(N)ncnc43)[C@H](O)[C@@H]2O1`?
ALOX15 inhib: 2%[11.4 µM]; ALOX15B inhib: -3%[11.4 µM]

How did COc1ccccc1-c1ccc2ncnc(NC3CC3)c2c1 do in these assays?
ALOX15 inhib: 7%; ALOX15B inhib: 3%

Results for CCCn1c(C)nc2c(N(CCN(C)C)Cc3ccccc3)nc(C)nc21 ?
ALOX15 inhib: 16µM*; ALOX15B inhib: 19%

Results for N#Cc1c(N2CCCCC2)nc(N)c2c(N)nc3c(c12)CC(c1ccccc1)O3 (configuration not stated) ?
ALOX15B inhib: -4%

Results for CN(C)/C=C1/Sc2ccccc2C1=O ?
ALOX15 inhib: 2%; ALOX15B inhib: -27%

What do the screens show for `CCN(CC)S(=O)(=O)c1cccc(-c2nnc(SCc3nnc(-c4cccs4)o3)n2N)c1`?
ALOX15 inhib: -4%; ALOX15B inhib: 0%

Results for Cc1cc(NO)nc(-c2ccc(Br)cc2)n1 ?
ALOX15 inhib: 16µM*; ALOX15B inhib: inconclusive

What do the screens show for `CCOC(=O)c1cc(-c2nnc(-c3ccc(Cl)cc3)o2)c(C)nc1C`?
ALOX15 inhib: 1%; ALOX15B inhib: 1%

How did COc1cccc(NC(=O)Nc2cccs2)c1 do in these assays?
ALOX15 inhib: 20µM*

What do the screens show for `O=C(NO)c1ccccc1`?
ALOX15 inhib: inconclusive; ALOX15B inhib: -10%

What do the screens show for `COc1ccc(-n2c(=O)c(-c3ccc(Cl)cc3)nc3cncnc32)cc1`?
ALOX15 inhib: 8%; ALOX15B inhib: 3%

How did CCn1c(NC(=S)Nc2ccccc2)nc2ccccc21 do in these assays?
ALOX15B inhib: 25µM*

How did COc1cccc(/C=N/NC(=O)c2cc(-c3ccc(C)cc3)n[nH]2)c1O do in these assays?
ALOX15 inhib: 0%

What do the screens show for `Cc1noc(C)c1C(=O)N1CCC[C@@]2(CCN(C(c3ccccc3)c3ccccc3)C2)C1`?
ALOX15 inhib: -4%; ALOX15B inhib: 7%

What do the screens show for `CN(C)/C=C1\C(=O)c2ccc(N(C)C)nc2CC1c1ccccc1` (configuration not stated)?
ALOX15 inhib: 5µM*

What do the screens show for `Nc1ncnc2c1nc(Br)n2[C@@H]1O[C@H]2COP(=O)(O)O[C@@H]2[C@H]1O`?
ALOX15 inhib: 7%; ALOX15B inhib: -3%

Results for Cn1cccc1Cc1nnc(SCC(N)=O)n1CCc1ccccc1 ?
ALOX15 inhib: -5%

What do the screens show for `O=Cc1ccc(OC2C=CC(C#Cc3ccccc3)OC2CO)cc1` (configuration not stated)?
ALOX15 inhib: -24%[11.4 µM]

Results for C=CC(C)(O)CCCC(C)CCCC(C)CCCC(C)C (configuration not stated) ?
ALOX15 inhib: 10µM*; ALOX15B inhib: 9%

What do the screens show for `CCOC(=O)Nc1ccc2c(c1)Nc1ccccc1S2`?
ALOX15 inhib: 32µM*; ALOX15B inhib: 13µM*

What do the screens show for `COc1ccc2[nH]cc(CCNc3cc(-c4ccc5c(c4)OCO5)ncn3)c2c1`?
ALOX15 inhib: 13µM*; ALOX15B inhib: -25%

Results for CSc1ccc(C2C(C#N)=C(N)Oc3c2ccc(=O)c2c(C)oc(C)c32)cc1 (configuration not stated) ?
ALOX15 inhib: 16µM*; ALOX15B inhib: inconclusive

What do the screens show for `COC(=O)C(Sc1nc(C)cc(C)c1C#N)c1ccccc1` (configuration not stated)?
ALOX15B inhib: -5%

Results for O=C(c1cc(-c2ccco2)on1)N1CCc2ccccc2C1 ?
ALOX15 inhib: 16µM*; ALOX15B inhib: inconclusive

What do the screens show for `CCCS(=O)(=O)c1c(S(=O)(=O)CCC)c2c(N)cccn2c1C(=O)c1ccc(F)cc1`?
ALOX15 inhib: 10µM*; ALOX15B inhib: -12%

How did Cc1ccc([N+](=O)[O-])cc1N do in these assays?
ALOX15 inhib: 4%; ALOX15B inhib: 1%

How did C#C[C@]1(O)CC[C@H]2[C@H]3CCC4=Cc5oncc5C[C@]4(C)[C@@H]3CC[C@]21C do in these assays?
ALOX15 inhib: -25%[25.6 µM]; ALOX15B inhib: -11%

How did CCOC(=O)N1CCC(Nc2c(OCC)c(=O)c2=O)CC1 do in these assays?
ALOX15 inhib: 6%; ALOX15B inhib: 0%

What do the screens show for `O=C(c1cccnc1)N1CCCc2ccccc21`?
ALOX15 inhib: -5%[11.4 µM]; ALOX15B inhib: -4%

Results for CCOC(=O)C1=C(C)NC(=O)NC1c1ccc(OC(C)C(=O)O)c(OC)c1 (configuration not stated) ?
ALOX15 inhib: 25µM*; ALOX15B inhib: 2%

What do the screens show for `COc1ccc2[nH]c(=O)c(CN(C3CCCCC3)C(c3nnnn3Cc3ccco3)C(C)C)cc2c1` (configuration not stated)?
ALOX15 inhib: 16µM*; ALOX15B inhib: inconclusive

Results for CC(CCC(=O)O)C1CCC2C3CC[C@H]4CC(O)CC[C@@]4(C)C3CC(O)[C@]12C (some centres not stated) ?
ALOX15 inhib: 6%; ALOX15B inhib: -2%

How did CC1(C)Oc2cc3c(cc2O1)OC(C)(C)O3 do in these assays?
ALOX15 inhib: -18%[11.4 µM]

What do the screens show for `Oc1cccc(Nc2ccccc2)c1`?
ALOX15 inhib: -6%; ALOX15B inhib: -26%

What do the screens show for `Cc1noc(C)c1-c1nc(N(C)Cc2ccco2)c2ccccc2n1`?
ALOX15 inhib: inconclusive; ALOX15B inhib: 17%

Results for COc1cccc(Cn2c(=O)c(CCc3ccccc3)nc3cnc(N4CCNCC4)nc32)c1 ?
ALOX15 inhib: 8%; ALOX15B inhib: 49%

What do the screens show for `CCCCNc1nc(C)nc2c1nc(-c1ccccc1)n2CCN(C)C`?
ALOX15 inhib: -30%; ALOX15B inhib: 50%

What do the screens show for `Cc1cc(C)nc(/N=c2/ssnc2Cl)c1`?
ALOX15 inhib: inconclusive; ALOX15B inhib: -14%

What do the screens show for `COc1ccc(-n2c(Cc3cccn3C)nnc2SCC(=O)N2CCCC2)cc1`?
ALOX15 inhib: -25%

How did CC(C)CN1CC[C@@]2(CCCN(C(=O)c3cnccn3)C2)C1 do in these assays?
ALOX15 inhib: -4%; ALOX15B inhib: 7%

What do the screens show for `Cc1ccc(/C([O-])=C(/C(=S)NCc2ccco2)[n+]2ccccc2)cc1`?
ALOX15B inhib: -12%

How did O=C1c2ccc(O)c(O)c2C(=O)c2c(O)ccc(O)c21 do in these assays?
ALOX15 inhib: 0.25µM*; ALOX15B inhib: inconclusive

What do the screens show for `CCN(C(N)=S)c1ccccc1`?
ALOX15B inhib: 10%

How did CCc1ccc2c(c1)N(C[C@H](C)CN(C)C)c1ccccc1S2 do in these assays?
ALOX15 inhib: -5%[11.4 µM]; ALOX15B inhib: 4%[11.4 µM]

What do the screens show for `CCCn1c(-c2ccc(F)cc2)nc2c(NCC3CCN(C)CC3)nc(C)nc21`?
ALOX15 inhib: 2%; ALOX15B inhib: 2%

Results for CN1CC[C@@]2(CCCN(S(=O)(=O)c3ccccc3)C2)C1 ?
ALOX15 inhib: -26%; ALOX15B inhib: 3%
